IDE exosite FP – exo-site inhibitors of human insulin-degrading enzyme; purified IDE, FL-6b probe fluorescence polarization; hits give low values; AID 1259349; hit rate 6.3% among 17,000; z-score at 20 µM; P14735;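 active = z-score of -3 or lower, meaning strong loss of probe binding signal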;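 note: His-tagged human IDE residues 42-1019 made in E. coli with 30 nM FL-6b probe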
Target sequence (P14735 42-1019 limits assumed): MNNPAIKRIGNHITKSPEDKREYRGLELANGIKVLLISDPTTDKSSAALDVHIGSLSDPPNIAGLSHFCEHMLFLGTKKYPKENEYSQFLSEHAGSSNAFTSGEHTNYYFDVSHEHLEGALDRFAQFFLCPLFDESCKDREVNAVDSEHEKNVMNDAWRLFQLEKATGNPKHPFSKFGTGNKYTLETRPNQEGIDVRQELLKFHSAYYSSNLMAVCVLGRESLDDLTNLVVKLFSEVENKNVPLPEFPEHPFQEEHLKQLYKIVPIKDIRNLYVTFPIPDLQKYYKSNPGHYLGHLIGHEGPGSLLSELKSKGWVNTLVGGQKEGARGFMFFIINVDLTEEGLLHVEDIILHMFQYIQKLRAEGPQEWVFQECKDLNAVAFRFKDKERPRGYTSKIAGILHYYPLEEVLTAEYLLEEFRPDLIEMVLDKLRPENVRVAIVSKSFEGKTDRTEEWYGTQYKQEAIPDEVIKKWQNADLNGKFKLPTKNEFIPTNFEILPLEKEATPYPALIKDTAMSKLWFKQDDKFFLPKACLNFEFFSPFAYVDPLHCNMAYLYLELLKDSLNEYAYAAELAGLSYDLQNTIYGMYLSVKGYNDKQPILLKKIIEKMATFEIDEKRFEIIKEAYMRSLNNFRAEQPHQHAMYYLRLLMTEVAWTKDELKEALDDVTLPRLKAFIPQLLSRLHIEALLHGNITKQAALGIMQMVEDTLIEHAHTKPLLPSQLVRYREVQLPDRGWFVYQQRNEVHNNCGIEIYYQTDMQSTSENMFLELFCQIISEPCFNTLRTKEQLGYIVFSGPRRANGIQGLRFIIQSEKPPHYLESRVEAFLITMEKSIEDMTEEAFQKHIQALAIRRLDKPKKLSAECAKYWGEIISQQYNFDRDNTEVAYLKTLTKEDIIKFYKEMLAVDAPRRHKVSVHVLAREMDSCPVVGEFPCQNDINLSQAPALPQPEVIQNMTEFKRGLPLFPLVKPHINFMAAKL
* marks the source's active call; other numbers are inactive results; ! = not active in a repeat. The full list was thinned out, with hits kept by preference.

SMILES	IDE exosite FP
COc1ccc2c3c(n(C)c2c1)[C@@H](CO)N(Cc1cc(F)ccc1F)CC31CN(C(=O)C2CC2)C1	0.68
CCCNC(=O)N1CC(=O)N2[C@H](CO)[C@H](c3ccc(C#CCC4CCCC4)cc3)[C@@H]2C1	-0.00194
COC(=O)C[C@@H]1CC[C@H]2[C@@H](COc3ccc(NC(=O)Nc4cccc(C#N)c4)cc3C(=O)N2C)O1	-0.0581
Cc1ccccc1-c1ccc([C@H]2[C@@H](CO)N3CCCCN(C(=O)Nc4cccc(F)c4)C[C@@H]23)cc1	-4.36*
O=C(NC1CCCC1)N1CCCCN2[C@@H](CO)[C@H](c3ccc(-c4cccnc4)cc3)[C@@H]2C1	-2.95
O=C(C1CCCC1)N1CC(=O)N2[C@H](CO)[C@@H](c3ccc(C#CC4CCCC4)cc3)[C@@H]2C1	0.249
O=C(NC1CCCC1)N1CCCCN2[C@H](CO)[C@@H](c3ccc(-c4ccccc4)cc3)[C@H]2C1	1.83
COc1ccccc1-c1ccc([C@H]2[C@@H](CO)N3CCCCN(C(=O)NC4CCCC4)C[C@H]23)cc1	-19.1*
CC(C)C#Cc1ccc([C@@H]2[C@@H](CO)N3C(=O)CN(C(=O)c4ccccn4)C[C@@H]23)cc1	0.714
CN(C)CC(=O)N1CC2(C1)[C@@H](c1ccccc1)[C@@H](CO)N2S(C)(=O)=O	1.08
COc1cccc(C(=O)Nc2ccc3c(c2)C(=O)N(C)[C@H]2CC[C@@H](CC(=O)NCc4ccc(F)cc4)O[C@@H]2CO3)c1	-6.19*
O=C(c1ccc(F)cc1)N1CC(=O)N2[C@H](C1)[C@H](c1ccc(-c3ccccc3F)cc1)[C@@H]2CO	4.93
COCC#Cc1ccc([C@@H]2[C@H]3CN(C(=O)Nc4cc(F)ccc4F)CC(=O)N3[C@H]2CO)cc1	-0.913
OC[C@@H]1[C@H](c2ccc(-c3ccccc3F)cc2)[C@H]2CN(Cc3ccncc3)CCCCN12	0.711
N#C[C@H]1[C@@H](c2ccccc2C2=CCCC2)[C@@H](CO)N1C(=O)CN1CCOCC1	2.49
O=C(NC1CCCC1)N1CC(=O)N2[C@H](CO)[C@@H](c3ccc(-c4ccc(F)cc4)cc3)[C@H]2C1	2.42
Cc1ccc(-c2ccc([C@H]3[C@@H](CO)N4C(=O)CN(C(=O)c5cccnc5)C[C@H]34)cc2)cc1	-3.07*
CN1C(=O)c2cc(NC(=O)Nc3ccccc3Cl)ccc2OC[C@@H]2O[C@@H](CC(=O)NCCCN3CCOCC3)CC[C@H]21	-1.04
OC[C@H]1[C@@H](c2ccc(-c3ccccc3F)cc2)[C@H]2CN(Cc3cccnc3)CCCCN21	2.53
O=C(NCC[C@@H]1CC[C@H](NS(=O)(=O)c2ccc(F)cc2)[C@@H](CO)O1)c1ccc2c(c1)OCO2	1.74
OC[C@@H]1[C@@H](c2ccc(C#Cc3ccccc3F)cc2)[C@H]2CN(Cc3cncnc3)CCCCN12	-1.6
O=C(c1ccccc1)N1CC(=O)N2[C@H](C1)[C@@H](c1ccc(/C=C/c3ccccc3)cc1)[C@@H]2CO	-2.63
OC[C@H]1[C@H](c2ccc(-c3ccc(F)cc3)cc2)[C@@H]2CN(Cc3ccncc3)CCCCN12	2.86
O=C(C[C@H]1C[C@H]2c3cc(NC(=O)C4CCOCC4)ccc3O[C@H]2[C@H](CO)O1)NCCN1CCCCC1	0.151
COc1ccccc1C#Cc1ccc([C@H]2[C@@H](CO)N3CCCCN(CCC(F)(F)F)C[C@@H]23)cc1	-6.91*
SMILES	IDE exosite FP
CCS(=O)(=O)N1CCCCN2[C@H](CO)[C@@H](c3ccc(-c4ccccc4C)cc3)[C@@H]2C1	-18.3*
C/C=C/c1ccc2c(c1)[C@@H]1[C@@H](CCN1S(=O)(=O)c1ccccc1OC)[C@H](CO)N2C	-0.0946
O=C1CCC(=O)N[C@@H](c2ccccc2)C/C=C\CCN1	-0.77
CC(C)CC#Cc1ccc([C@H]2[C@H](CO)N3C(=O)CN(C(=O)Cc4cccnc4)C[C@@H]23)cc1	-0.13
COc1ccc(CN(C)C[C@@H]2Oc3ccc(NC(=O)Nc4ccc5c(c4)OCO5)cc3CC(=O)N([C@@H](C)CO)C[C@H]2C)cc1	1.31
O=C(N[C@@H]1CC[C@@H](CCn2cc(-c3ccccc3F)nn2)O[C@H]1CO)c1ccc2c(c1)OCO2	1.59
COc1cccc(-c2ccc([C@@H]3[C@H](CO)N4CCCCN(C(=O)c5ccc(F)cc5)C[C@@H]34)cc2)c1	0.212
Cn1cnc(S(=O)(=O)N2CCCCN3[C@@H](CO)[C@@H](c4ccc(-c5cccc(F)c5)cc4)[C@@H]3C2)c1	-4.6*
O=C(NC1CCCC1)N1CCCCN2[C@@H](CO)[C@H](c3ccc(/C=C/c4ccccc4)cc3)[C@@H]2C1	-14.8*
CCN(C[C@@H]1[C@@H](c2ccccc2)[C@H](CO)N1CC1CC1)C(=O)c1ccccn1	1.12
C[C@H]1CN([C@@H](C)CO)C(=O)c2cccc(NC(=O)c3ccncc3)c2O[C@@H]1CN(C)Cc1ccc2c(c1)OCO2	0.33
CN1c2ccc(-c3ccc(C#N)cc3)cc2[C@@H]2[C@@H](CCN2S(=O)(=O)c2ccc(F)cc2)[C@@H]1CO	1.52
O=C(c1ccncc1)N1CC2(C1)[C@@H](c1ccccc1)[C@@H](CO)N2CC1CC1	-0.475
CCCC#Cc1ccc([C@H]2[C@H](CO)N3CCCCN(Cc4ccncc4)C[C@@H]23)cc1	-0.409
